Source: PubChem BioAssay
“And” between values parts separate entries of the source, which are not always exact repeats. Identical values can stand only once. For some assays here: Entries with a potency or affinity are not part of this list. More than one record can exist for a structure, and the calls need not agree. The source made the active and inactive calls. Unless noted, the rule behind the calls is not given here.

Tests used:
[1] = antimalarial activity against Dd2 strain (AID 2302;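 active = growth inhibition above 50% at the single 2 µM test dose, taken to imply half-maximal potency below 2 µM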;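 note: 0% = DMSO untreated growth and 100% = chloroquine plus artemisinin killed control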); details: P. falciparum Dd2 in RBCs, LDH growth readout, 72 h; at 2 µM; stronger effect = higher value
[2] = human hepatoma cell viability loss – ATP luminescence, cytotoxicity control for P. falciparum antimalarial project, primary screen (AID 2303;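 active = inhibition above 50%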;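 note: 0% = DMSO wells and 100% = digitonin-killed cells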); details: HepG2 viability, 24-48 h, at 10 µM, stronger effect = higher value
[3] = target: L-lactate dehydrogenase (Plasmodium falciparum (isolate CDC / Honduras)) (UniProt Q27743); test: PfLDH activity inhibition – cell lysate, 3D7 strain, counter-screen for P. falciparum growth inhibition project (AID 2304);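 note: 0% = vehicle and 100% = reference inhibitor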; details: P. falciparum 3D7 crude extract, LDH APAD/NBT absorbance; at 2 µM; stronger effect = higher value
Sequence of L-lactate dehydrogenase (Plasmodium falciparum (isolate CDC / Honduras)) (Q27743 whole entry, looked up): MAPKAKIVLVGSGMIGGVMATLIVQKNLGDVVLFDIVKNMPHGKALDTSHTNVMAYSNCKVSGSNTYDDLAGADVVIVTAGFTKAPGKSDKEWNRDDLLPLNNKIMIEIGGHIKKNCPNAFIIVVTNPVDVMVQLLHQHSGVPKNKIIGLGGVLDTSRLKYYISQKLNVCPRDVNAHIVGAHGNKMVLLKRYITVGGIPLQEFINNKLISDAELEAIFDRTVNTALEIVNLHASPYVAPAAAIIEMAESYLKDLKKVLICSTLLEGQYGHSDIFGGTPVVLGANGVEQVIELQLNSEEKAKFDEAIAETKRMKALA

[4] = inhibition of 3D7 malaria parasite growth – strain 3D7 (AID 2306);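 note: 0% = DMSO wells and 100% = chloroquine plus artemisinin control wells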; details: P. falciparum 3D7 erythrocytic growth, LDH absorbance, 72 h; at 2 µM; stronger effect = higher value
[5] = target: Calcium-dependent protein kinase 1 (Plasmodium falciparum (isolate 3D7)) (UniProt P62344); test: PfCDPK1 kinase inhibitors, biochemical, TCAMS library (AID 1159585; cut-off not given, nearly all actives have IC50 up to about 0.98 µM;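 note: inhibitors leave more ATP so luminescence rises with inhibition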); details: recombinant PfCDPK1, Kinase-Glo ATP depletion luminescence
Sequence of Calcium-dependent protein kinase 1 (Plasmodium falciparum (isolate 3D7)) (P62344 whole entry, looked up): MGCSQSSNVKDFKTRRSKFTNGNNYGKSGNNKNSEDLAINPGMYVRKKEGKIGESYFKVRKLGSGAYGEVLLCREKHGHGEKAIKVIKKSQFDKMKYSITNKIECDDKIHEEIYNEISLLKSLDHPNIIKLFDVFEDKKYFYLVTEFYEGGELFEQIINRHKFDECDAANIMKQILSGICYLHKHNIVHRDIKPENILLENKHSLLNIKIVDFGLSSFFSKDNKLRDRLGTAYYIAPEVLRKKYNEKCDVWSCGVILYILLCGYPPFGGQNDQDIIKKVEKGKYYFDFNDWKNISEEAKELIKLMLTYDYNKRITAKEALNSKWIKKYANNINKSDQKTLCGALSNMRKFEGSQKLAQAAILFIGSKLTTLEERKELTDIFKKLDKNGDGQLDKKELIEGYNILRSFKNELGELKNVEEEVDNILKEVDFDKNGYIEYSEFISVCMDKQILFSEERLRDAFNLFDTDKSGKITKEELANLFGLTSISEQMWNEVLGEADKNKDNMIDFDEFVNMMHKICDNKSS

[6] = target: Plasmodium falciparum protein kinase 6 (PK6, PF3D7_1337100) (UniProt Q8IDW1); test: PfPK6 kinase inhibitors, biochemical, TCAMS library (AID 1159586); details: recombinant PfPK6, Kinase-Glo ATP depletion luminescence
Sequence of Plasmodium falciparum protein kinase 6 (PK6, PF3D7_1337100) (Q8IDW1 1-305): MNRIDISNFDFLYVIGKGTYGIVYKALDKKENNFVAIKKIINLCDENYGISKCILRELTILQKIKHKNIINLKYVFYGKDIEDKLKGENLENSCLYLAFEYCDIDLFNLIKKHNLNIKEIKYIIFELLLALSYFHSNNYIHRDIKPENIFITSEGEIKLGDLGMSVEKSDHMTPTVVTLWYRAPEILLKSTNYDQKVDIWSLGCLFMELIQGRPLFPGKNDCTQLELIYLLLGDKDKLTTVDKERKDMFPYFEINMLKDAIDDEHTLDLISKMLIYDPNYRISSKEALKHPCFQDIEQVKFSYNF

[7] = target: Protein kinase 7 (PK7), Plasmodium falciparum 3D7 (PF3D7_0213400) (UniProt Q7YTF7); test: inhibition of Plasmodium PK7 catalytic activity – biochemical, TCAMS antimalarial set, Kinase-Glo luminescence (AID 1159587); details: recombinant PfPK7, Kinase-Glo ATP depletion luminescence
Sequence of Protein kinase 7 (PK7), Plasmodium falciparum 3D7 (PF3D7_0213400) (Q7YTF7 1-343): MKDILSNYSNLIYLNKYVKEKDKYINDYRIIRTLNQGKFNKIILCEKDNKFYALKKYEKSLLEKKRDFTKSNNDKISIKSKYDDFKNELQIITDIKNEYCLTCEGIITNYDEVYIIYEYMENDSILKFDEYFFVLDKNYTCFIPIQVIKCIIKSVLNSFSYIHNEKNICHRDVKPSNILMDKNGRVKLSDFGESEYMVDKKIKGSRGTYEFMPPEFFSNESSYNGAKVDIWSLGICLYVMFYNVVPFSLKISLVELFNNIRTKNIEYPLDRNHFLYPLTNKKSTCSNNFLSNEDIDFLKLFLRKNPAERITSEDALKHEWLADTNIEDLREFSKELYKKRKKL

[8] = target: Calcium-dependent protein kinase 4 (Plasmodium falciparum (isolate 3D7)) (UniProt Q8IBS5); test: PfCDPK4 kinase inhibitors, biochemical, TCAMS library (AID 1159588; cut-off not given, nearly all actives have IC50 up to about 0.91 µM); details: recombinant PfCDPK4, Kinase-Glo ATP depletion luminescence
Sequence of Calcium-dependent protein kinase 4 (Plasmodium falciparum (isolate 3D7)) (Q8IBS5 whole entry, looked up): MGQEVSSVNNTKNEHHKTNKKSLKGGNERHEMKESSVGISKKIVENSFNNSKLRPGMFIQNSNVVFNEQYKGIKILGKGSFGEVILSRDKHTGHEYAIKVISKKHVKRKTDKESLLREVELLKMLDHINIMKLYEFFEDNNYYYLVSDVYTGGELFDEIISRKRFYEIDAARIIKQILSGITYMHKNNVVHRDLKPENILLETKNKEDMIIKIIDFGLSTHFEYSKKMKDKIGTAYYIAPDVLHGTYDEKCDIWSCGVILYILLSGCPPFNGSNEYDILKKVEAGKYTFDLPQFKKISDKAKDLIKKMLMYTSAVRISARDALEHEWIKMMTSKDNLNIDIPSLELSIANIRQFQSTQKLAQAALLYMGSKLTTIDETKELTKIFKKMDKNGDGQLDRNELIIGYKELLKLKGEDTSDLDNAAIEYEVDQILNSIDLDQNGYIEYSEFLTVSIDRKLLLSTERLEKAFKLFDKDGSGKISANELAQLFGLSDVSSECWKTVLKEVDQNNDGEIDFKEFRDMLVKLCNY

F380Y = test: BK channel mutant inhibitors and activators – cell-based, U2OS BacMam, thallium flux, beta subunits, selectivity assay, profiling panel (AID 1259406;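 active = thallium flux through the channel raised or lowered by more than 3 SD from vehicle-only wells, actives on both sides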;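 note: initial slope of Thallos dye fluorescence rise after thallium is added; log ratio against the mean of 0.3% DMSO vehicle wells on the same plate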); details: U2OS BacMam BK variants, at 30 µM
F380Y/beta1 = test: as above; details: U2OS BacMam BK variants, at 30 µM
F380Y/beta2Delta = test: as above; details: U2OS BacMam BK variants, at 30 µM
F380Y/beta4 = test: as above; details: U2OS BacMam BK variants, at 30 µM
[9] = target: Calcium-activated potassium channel subunit alpha-1 (Homo sapiens) + Leucine-rich repeat-containing protein 26 (Homo sapiens) (UniProt Q12791+Q2I0M4); test: as above; details: U2OS BacMam BK variants, F380Y/Slo1WT/gamma1, at 30 µM
Sequence of Calcium-activated potassium channel subunit alpha-1 (Homo sapiens) + Leucine-rich repeat-containing protein 26 (Homo sapiens) (Q2I0M4 whole entry, looked up, one chain of several): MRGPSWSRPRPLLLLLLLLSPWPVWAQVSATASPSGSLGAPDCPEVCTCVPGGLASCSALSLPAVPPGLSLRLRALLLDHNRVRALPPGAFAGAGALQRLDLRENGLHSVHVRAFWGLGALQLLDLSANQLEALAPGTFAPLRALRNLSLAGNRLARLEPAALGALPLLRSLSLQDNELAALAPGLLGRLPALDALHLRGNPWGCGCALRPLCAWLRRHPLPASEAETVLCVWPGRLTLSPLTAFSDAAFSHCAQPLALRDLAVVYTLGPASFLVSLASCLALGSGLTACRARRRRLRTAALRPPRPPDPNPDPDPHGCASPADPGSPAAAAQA

R275C = test: as above; details: U2OS BacMam BK variants, at 30 µM
R275C/beta1 = test: as above; details: U2OS BacMam BK variants, at 30 µM
R275C/beta2Delta = test: as above; details: U2OS BacMam BK variants, at 30 µM
R275C/beta4 = test: as above; details: U2OS BacMam BK variants, at 30 µM
R275C/Slo1WT/beta2 = test: as above; details: U2OS BacMam BK variants, at 30 µM

CC[C@H]1CN2CC[C@H]1C[C@H]2[C@H](O)c1cc(-c2ccc(Cl)c(Cl)c2)nc2ccc(OC)cc12
active: growth inhibition [1] 99% | growth inhibition [4] 98%
inactive: inhibition [2] 17% | inhibition [3] 6% | outcome [5] | outcome [6] | outcome [7] | outcome [8]

COc1ccc(CC(C)NCC(O)c2cccc(Cl)c2F)cc1 (stereo not drawn)
active: growth inhibition [1] 59% | growth inhibition [4] 88%
inactive: inhibition [2] 3% | inhibition [3] -6% | outcome [5] | outcome [6] | outcome [7] | outcome [8]

N#Cc1ccc(N(CC(=O)NCCc2ccc(F)cc2)CC2CC2)c2ccccc12
active: growth inhibition [4] 91%
inactive: growth inhibition [1] 23% | inhibition [2] 28% | inhibition [3] -2% | outcome [5] | outcome [6] | outcome [7] | outcome [8]

O=C(/C=C/c1ccc2ccccc2c1)NC1CCC(CN2CCC(c3c[nH]c4ccccc34)CC2)CC1 (stereo not drawn)
active: growth inhibition [1] 88% | growth inhibition [4] 100%
inactive: inhibition [2] 28% | inhibition [3] 4% | outcome [5] | outcome [6] | outcome [7] | outcome [8]

Cc1[nH]c2ccccc2c1C1=CCN(CCN2CCCc3c(Br)cccc3C2=O)CC1
inactive: inhibition [2] 10% | inhibition [3] -1% | outcome [5] | outcome [6] | outcome [7] | outcome [8]
active: growth inhibition [1] 90% | growth inhibition [4] 95%

c1ccc(C(OCCC2CCN(Cc3cccnc3)CC2)c2ccccc2)cc1
inactive: inhibition [2] 12% | inhibition [3] 5% | outcome [5] | outcome [6] | outcome [7] | outcome [8]
active: growth inhibition [1] 98% | growth inhibition [4] 99%

O=C(O)c1ccc2nc(-c3ccc(-c4ccccc4)cc3)n(C3CCN(Cc4ccc(-c5ncc[nH]5)cc4)CC3)c2c1
inactive: inhibition [2] 3% | inhibition [3] 1% | outcome [5] | outcome [6] | outcome [7] | outcome [8]
active: growth inhibition [1] 99% | growth inhibition [4] 91%

CCCc1ccc2c(c1O)CCC(N(CCC)CCC)C2 (stereo not drawn)
active: growth inhibition [4] 90%
inactive: growth inhibition [1] 23% | inhibition [2] -3% | inhibition [3] 3% | outcome [5] | outcome [6] | outcome [7] | outcome [8]

O=C(C=Cc1cccc(Cl)c1Cl)NC1CCC(CN2CCC(c3c[nH]c4ccccc34)CC2)CC1 (stereo not drawn)
inactive: inhibition [2] 40% and 33% | inhibition [3] 6% and -5% | outcome [5] | outcome [6] | outcome [7] | outcome [8]
active: growth inhibition [4] 102% and 83%
78% (active) and 5% (inactive): growth inhibition [1]

Cc1ccc(CC(C)(C)NCC(O)c2cccc(C(F)(F)F)c2)cc1 (stereo not drawn)
active: growth inhibition [1] 92% | growth inhibition [4] 97%
inactive: inhibition [2] 19% | inhibition [3] 2% | outcome [5] | outcome [6] | outcome [7] | outcome [8]

Cc1ccc(S(=O)(=O)N2CN3CCN(C3)C2)cc1
inactive: log fold change Tl+ flux (F380Y) -0.028 | log fold change Tl+ flux (F380Y/beta1) -0.0265 | log fold change Tl+ flux (F380Y/beta2Delta) -0.0357 | log fold change Tl+ flux (F380Y/beta4) 0.048 | log fold change Tl+ flux [9] 0.0134 | log fold change Tl+ flux (R275C) 0.0146 | log fold change Tl+ flux (R275C/beta1) -0.00993 | log fold change Tl+ flux (R275C/beta2Delta) -0.021 | log fold change Tl+ flux (R275C/beta4) -0.0275 | log fold change Tl+ flux (R275C/Slo1WT/beta2) 0.0283

O=C(C=Cc1ccc(Br)cc1)NC1CCC(CN2CCC(c3c[nH]c4ccccc34)CC2)CC1 (stereo not drawn)
active: growth inhibition [1] 98% | inhibition [2] 71% | growth inhibition [4] 101%
inactive: inhibition [3] -3% | outcome [5] | outcome [6] | outcome [7] | outcome [8]

CCC1=C[C@@H]2CN(C1)Cc1c([nH]c3ccccc13)[C@@](C(=O)OC)(c1cc3c(cc1OC)N(C)[C@H]1[C@@](O)(C(=O)OC)[C@H](O)[C@]4(CC)C=CCN5CC[C@]31[C@@H]54)C2
inactive: inhibition [3] -1% | outcome [5] | outcome [6] | outcome [7] | outcome [8]
active: growth inhibition [1] 99% | growth inhibition [4] 98%

CN(c1cc(NC(=O)c2ccc(F)cc2)ccn1)C1CCN(Cc2ccc(C#N)cc2)CC1
inactive: inhibition [2] 13% | inhibition [3] 2% | outcome [5] | outcome [6] | outcome [7] | outcome [8]
active: growth inhibition [1] 54% | growth inhibition [4] 87%
